ClpP mod – qHTS Assay for Activators of ClpP | ATP-dependent Clp protease proteolytic subunit (Bacillus subtilis (strain 168)), P80244 | AID 651965, 2013 | purified B. subtilis ClpP, FRET peptide cleavage, 20 min | 1.9% of 340,000 active | Potency, µM (doses to about 57.5 µM); active = well fitted falling curve with a large enough effect; inconclusive = small, poorly fitted or top-dose-only effect; inactive = no such curve, though single readings can be large or run the other way; also: the source files actives as falling curves though it sought activators and does not explain the sign; nearly all actives have a fitted effect of over 65% in size
Target sequence (P80244 whole entry, looked up): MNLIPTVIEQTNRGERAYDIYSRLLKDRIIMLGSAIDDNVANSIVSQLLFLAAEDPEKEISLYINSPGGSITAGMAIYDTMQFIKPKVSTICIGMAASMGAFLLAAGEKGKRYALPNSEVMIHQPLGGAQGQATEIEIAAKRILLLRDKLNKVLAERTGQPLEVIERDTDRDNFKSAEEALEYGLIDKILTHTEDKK
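Purified B. subtilis ClpP, 10 microg/mL final in Tris/HCl pH8 with KCl, BSA, glycerol and Tween-20, cleaved an Abz/nitrotyrosine-quenched decapeptide. Fluorescence (ex 320, em 430) was read at 0 and 20 min at room temperature. Delta was normalized to 5.8 microM ADEP and DMSO/no-enzyme controls.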
IL-1B inflam inh – qHTS for Inhibitors of Inflammasome Signaling: IL-1-beta AlphaLISA Primary Screen | AID 743279, 2014 | activity change, % at 57.5 µM | 4.7% of 360,000 active | THP-1 LPS/ATP IL-1B secretion, AlphaLISA, 16 h; hits give low values; in the data active = activity change below about -50%; inconclusive = mostly about -30% to -49%
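Secreted IL-1B measured by AlphaLISA bead assay after 16 h compound exposure of THP-1 cells; compounds (final up to 57.5 uM) added 1 h before LPS (250 ng/mL) and ATP (1.25 mM) stimulation; lower signal means less secretion.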
DT40 TDP1 CPT – qHTS for Inhibitors of human tyrosyl-DNA phosphodiesterase 1 (TDP1): qHTS in cells in presence of CPT; AID 686979, 2013; chicken DT40 Tdp1-/-;hTDP1 cells + 20 nM CPT, ATP luminescence, 48 h; 12% of 420,000 active; Potency, µM (top dose mostly 46.2 µM), actives largely listed as inhibitors; also: nearly all actives have a fitted effect of over 55% in size
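Cell growth measured by CellTiter-Glo luminescence after a minimum 48 h, 37 C compound exposure with 20 nM CPT in Tdp1-knockout DT40 cells stably expressing hTDP1, seeded 400/well; qHTS titration format.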
DRD3 antagonist – qHTS of D3 Dopamine Receptor Antagonist: qHTS; max response, negative = inhibition, %; 2.5% of 360,000 active; D3R cells, DiscoveRx beta-arrestin luminescence, antagonist mode; hits give low values; in the data active = max response below about -50%; inconclusive = no clear call, values can overlap the other calls
Target sequence (P35462 whole entry, looked up): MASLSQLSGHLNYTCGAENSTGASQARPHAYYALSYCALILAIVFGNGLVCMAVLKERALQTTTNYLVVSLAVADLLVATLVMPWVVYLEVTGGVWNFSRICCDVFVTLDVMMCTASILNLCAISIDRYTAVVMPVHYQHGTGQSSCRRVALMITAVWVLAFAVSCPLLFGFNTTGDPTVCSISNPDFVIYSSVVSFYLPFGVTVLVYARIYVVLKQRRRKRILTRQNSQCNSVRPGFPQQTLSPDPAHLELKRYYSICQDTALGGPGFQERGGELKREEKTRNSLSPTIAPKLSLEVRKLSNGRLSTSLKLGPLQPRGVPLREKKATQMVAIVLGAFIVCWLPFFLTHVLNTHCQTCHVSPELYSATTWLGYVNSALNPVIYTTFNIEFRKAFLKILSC
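Cells plated overnight at 1500 cells/well, then exposed to library compounds with dopamine controls for 90 minutes at 37 degrees C. DiscoveRx reagent added for 30–60 minutes at room temperature; luminescence read, quantitative HTS format.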
DRD3 agonist – qHTS of D3 Dopamine Receptor Agonist: qHTS. D(3) dopamine receptor (Homo sapiens), P35462. D3R DiscoveRx beta-arrestin cells, luminescence, 90 min. 0.58% of 410,000 active. max activation, %; in the data active = max activation above about 30%
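Cells at 1500/well, incubated overnight, then treated with pinned compounds (dopamine as control) for 90 min at 37 degrees C. DiscoveRx reagent added for 30 - 60 minutes at room temperature; luminescence read.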
TDP1 cell noCPT – qHTS for Inhibitors of human tyrosyl-DNA phosphodiesterase 1 (TDP1): qHTS in cells in absence of CPT; DT40 Tdp1-/- hTDP1 cells, no CPT, ATP luminescence, 48 h; Potency, µM (series often up to 46.2 µM), usual class: inhibitors; 15% of 420,000 active; also: nearly all actives have a fitted effect of over 55% in size
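Luminescent ATP content (CellTiter-Glo) served as the growth readout. Knockout chicken DT40 cells expressing human TDP1 were exposed to compounds without camptothecin for a minimum 48 hr at 37 °C.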
Hits are given with their value; – = inactive; ? = inconclusive; · = no result shown; [ ] = dose if it differs, or a comment. This is a sample that favours compounds with a hit; in the whole collection about 21% have one here. Unless noted, calls follow the shape of the dose curve; as a rule, active = well fitted inhibition curve with a large enough effect; inconclusive = small, poorly fitted or top-dose-only effect; inactive = flat fitted curve, though single readings scatter.

SMILES	ClpP mod	IL-1B inflam inh	DT40 TDP1 CPT	DRD3 antagonist	DRD3 agonist	TDP1 cell noCPT
CN(C)c1oc(-c2ccccc2Cl)nc1C#N	14.1µM	–	–	–	–	?
CC(C)c1ccccc1OCCCN1CCCC1	–	–	–	-87	–	?
O=C(c1ccc(F)cc1)C1CCN(Cc2ccc(F)cc2)CC1	·	–	–	-88	–	?
CC(=O)/C(C#N)=C1\NC(=O)C(Cc2ccc(C)c(C)c2)S1 (centres undefined)	–	–	0.581µM	–	–	0.0731µM
O=c1c(Cl)c(N2CCCCC2)cnn1-c1nc2ccccc2[nH]1	–	–	?	–	–	21µM
CCOC(=O)c1cc(-c2ccccc2)sc1NC(=O)COC	–	–	–	–	–	–
Cc1csc(NC(=O)C2CCN(S(=O)(=O)c3ccccc3F)CC2)n1	·	–	?	–	–	26µM
COc1ccc2nc(NC(=O)C3CCN(C(=O)c4ccco4)CC3)sc2c1	·	?	–	–	–	?
CN(C(=O)c1cccc(NC(=O)Cc2ccc(NC(=O)C3CCCN(S(=O)(=O)c4cccc([N+](=O)[O-])c4)C3)cc2)c1)C1CCCC1 (centres undefined)	–	–	–	–	–	?
COc1cc(C(=O)O/N=C(\N)c2ccncc2)cc(OC)c1OC	–	–	?	–	–	?
CC(=O)c1cccc(NC(=O)CCc2nc3cccnc3n2Cc2cccs2)c1	–	·	?	·	–	–
COc1ccc(S(=O)(=O)Nc2ccc3c(c2)C(=O)N([C@H](C)CO)C[C@H](C)[C@@H](CN(C)S(C)(=O)=O)O3)cc1	–	–	–	–	–	–
Cc1ccc(C)c(N2CCN(CCCNC(=O)Cn3cc4c(n3)CCCCC4)CC2)c1	–	?	4.6µM	-96	–	6.5µM
CCOc1ccccc1N(C)C(=O)c1sc2ncn(CC(=O)N3CCCCC3C)c(=O)c2c1C (centres undefined)	·	–	?	–	–	?
COc1ccc(-c2nc3ccccc3s2)cc1NC(=O)COc1cccc(C)c1	–	·	?	·	–	16µM
O=C1C=CN(Cc2ccccc2)C(c2ccccc2)C1 (centres undefined)	–	–	?	–	–	–
COc1cccc(-c2cnc3c(NC(C)=O)cc(-c4cc(OC)c(OC)c(OC)c4)cn23)c1	–	–	?	–	–	?
N#CC1=C(N)Oc2c(ccc3cccnc23)C1c1ccccc1 (centres undefined)	–	–	5.2µM	–	–	4.1µM
Cc1cccc(NS(=O)(=O)c2cccc(C(=O)N3CCN(C/C=C/c4ccccc4)CC3)c2)c1	–	-54	?	–	–	?
Cc1ccc(C)c(N2CCN(CCCNC(=O)Cn3cc4c(n3)CCC(C)C4)CC2)c1 (centres undefined)	–	–	16µM	-60	–	15µM
Cc1cccnc1-c1cccc2c1OC(CNC(=O)Cc1c(C)noc1C)C2 (centres undefined)	·	·	–[9.04 µM]	·	·	–
CCc1cccc(NC(=O)c2c(N3CCCC3=O)c3cc(C)ccc3n2C)c1	–	·	·	·	–	·
NC(=O)c1ccccc1NC(=O)CN1CCN(Cc2ccccc2)CC1	–	–	–	–	–	–
OCC1(CCOc2ccccc2)CCN(Cc2ccc3c(c2)OCCO3)CC1	–	–	–	–	–	–
CC(C)(C)NCCOCCOc1ccccc1-c1ccccc1	–	–	12µM	–	–	?
SMILES	ClpP mod	IL-1B inflam inh	DT40 TDP1 CPT	DRD3 antagonist	DRD3 agonist	TDP1 cell noCPT
O=C(CCN1C(=O)c2ccccc2C1=O)N1CCN(c2ccccc2)CC1	–	–	–	–	–	–
Cc1nnc(C)c2c(C)n(C(c3ccccc3)c3ccccc3)c(C)c12	–	?	?	–	–	?
CCN(CC)CCNC(=O)c1cc2c(-c3cccc(OC)c3)nn(C)c2s1	–	-79	?	–	–	?
COc1ccc(OC)c(C2=NS(=O)(=O)N(C)C(C(=O)NCc3cccs3)=C2)c1	–	–	?	–	–	?
O=C(c1[nH]c(C(F)(F)F)nc1-c1ccccc1)N1CCc2c([nH]c3ccccc23)C1	–	–	5.8µM	–	–	5.8µM
COc1ccc(C(c2nnnn2-c2ccc3c(c2)OCCO3)N2CCN(C/C=C/c3ccccc3)CC2)cc1 (centres undefined)	–	?	16µM	-76	–	16µM
CC(C)(C)C1CCc2oc3ccc(NS(=O)(=O)c4cc(Cl)ccc4Cl)cc3c2C1 (centres undefined)	–	·	25.9µM	·	–	?
COCCNC(=O)c1cccc(S(=O)(=O)N2CC3(C)CC2CC(C)(C)C3)c1 (centres undefined)	–	–	–	–	–	–
Cc1ccccc1NC(=O)CCC(=O)N/N=C/c1cc([N+](=O)[O-])ccc1O	–	–	?	-58	–	16µM
OC(c1cccc(Cl)c1)c1ncc(-c2ccc3ccccc3c2)[nH]1 (centres undefined)	–	–	?	–	–	?
CCC(=O)O/N=C(\N)c1ccc(Oc2cc(C)c(Cl)c(C)c2)c([N+](=O)[O-])c1	?	–	–	–	–	?
O=C(O)c1ccc(C(=O)Nc2cccc3ccccc23)c(C(=O)O)c1	–	–	–	–	–	–
CSc1ncccc1C(=O)N1CCOc2ccc(C(C)(O)CCn3cccn3)cc2C1 (centres undefined)	·	·	–	·	·	–
Brc1ccccc1OCCCCCN1CCOCC1	·	–	–	?	–	?
CC1CCN(C(=O)c2cc3c(=O)n(C)c4ccccc4c3s2)CC1	–	·	12µM	·	–	?
Cc1cc(C)c(S(=O)(=O)Nc2nccs2)c(C)c1	–	–	–	–	–	–
COc1ccc(C2=NOC(Cn3c(Cc4ccc(Cl)cc4)nc4c3c(=O)n(C)c(=O)n4C)C2)cc1 (centres undefined)	–	–	26µM	–	–	23µM
COc1ccc(CNC(=O)CCC(=O)N2CC3CCCN3c3ccccc32)cc1 (centres undefined)	–	·	11.6µM	·	–	20.6µM
Cc1cccn2c(=O)c3cc(C(=O)NCCC4=CCCCC4)n(C)c3nc12	?	–	?	–	–	?
Cc1cccc(C)c1OCc1cc(=O)n2ccsc2n1	–	·	–	·	–	?
CN(C)c1ccc(NC(=O)CCN2CCN(c3ccccn3)CC2)cc1	–	–	–	–	95	–
C/C(=N\NC(=O)c1cccc(N/N=C(\C)c2cc(O)ccc2O)c1)c1cc(O)ccc1O	·	–	12µM	–	–	16µM
CCOC(=O)C1=C(C)NC(=S)NC1c1ccc(-c2cccc(Cl)c2C)o1 (centres undefined)	–	–	16µM	–	–	12µM
